Cruzain Triton = qHTS Assay for Promiscuous and Specific Inhibitors of Cruzain (with detergent); Cruzipain (Trypanosoma cruzi), P25779; purified cruzain, Z-FR-AMC fluorescence, 0.01% Triton; Potency, µM, without a hit: max response, negative = inhibition, actives largely listed as inhibitors; actives 0.43% (n = 200,000); AID 1478, 2009;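 further: plate controls were neutral wells for no effect and buffer without enzyme for full effect; nearly all actives have a fitted effect of over 40% in size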
Target sequence (P25779 123-467 limits assumed): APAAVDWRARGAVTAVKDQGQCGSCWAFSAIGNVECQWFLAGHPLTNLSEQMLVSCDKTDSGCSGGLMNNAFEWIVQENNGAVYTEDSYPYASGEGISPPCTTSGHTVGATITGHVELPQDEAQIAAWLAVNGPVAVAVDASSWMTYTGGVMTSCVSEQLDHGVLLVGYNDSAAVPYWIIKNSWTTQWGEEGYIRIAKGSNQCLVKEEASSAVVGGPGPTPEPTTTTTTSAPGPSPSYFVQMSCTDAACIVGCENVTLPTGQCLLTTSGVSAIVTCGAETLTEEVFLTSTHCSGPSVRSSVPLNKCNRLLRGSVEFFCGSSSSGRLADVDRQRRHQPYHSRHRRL
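Z-FR-AMC hydrolysis (2 uM substrate) by cruzain (1.5 nM) monitored kinetically at ex 360/em 450 nm after 15 min room-temperature compound exposure; 0.01% Triton X-100, pH 5.5, 5 mM DTT.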
Cruzain noTriton = qHTS Assay for Promiscuous and Specific Inhibitors of Cruzain (without detergent) | AID 1476, 2009 | purified cruzain, Z-FR-AMC fluorescence, no detergent | Potency, µM, for inactives: max response, negative = inhibition, actives largely listed as inhibitors | actives 2.3% (n = 200,000) | Cruzipain (Trypanosoma cruzi), P25779;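 further: plate controls were enzyme without inhibitor for no effect and buffer without enzyme for full effect; nearly all actives have a fitted effect of over 40% in size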
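Purified cruzain at 1.5 nM, pre-incubated 15 min with compound at room temperature in 100 mM sodium acetate pH 5.5, 5 mM DTT, 0.00005% Triton X-100. Reaction started with 2 uM Z-FR-AMC; AMC fluorescence increase over 60 s gives rate.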
* marks the source's active call; other numbers are inactive results; ? = inconclusive; ! = not active in a repeat. This is a sample that favours compounds with a hit; in the whole collection about 2.4% have one here. The call rests on the fitted dose curve; in most records, active means well fitted curve in the direction sought with a large enough effect; inconclusive means small, poorly fitted or top-dose-only effect, or another doubt; inactive means no such curve, though single readings can be large; an effect the other way counts as inactive or inconclusive. Potency means the concentration at half of the fitted maximal effect.

SMILES | Cruzain Triton | Cruzain noTriton
Cc1cc(Br)c(OCc2ccc(C(=O)N/N=C3\CC(=O)CC(C)(C)C3)cc2)c(Br)c1 | -1% | 10µM*
CC(C)C(O)(C(C)C)C(C)C | 4% | 4%
O=C(N/N=C/c1c[nH]c2c1ccc1ccccc12)c1ccc([N+](=O)[O-])cc1 | -4% | 6.3µM*
Cn1c(Oc2ccccc2NCc2cc(Br)ccc2O)cc(=O)n(C)c1=O | -8% | -12%
O=C(Nc1nc2ccc3ccccc3c2s1)c1ccc(N2CCCCC2)c([N+](=O)[O-])c1 | -5% | 6.3µM*
CC(=O)Nc1ccc(-c2cc(-c3ccc(NC(C)=O)cc3)nc(-c3ccc(NC(C)=O)cc3)n2)cc1 | ? | 32µM*
COc1cccc(NC(=O)CSc2nc3c([nH]c4ccccc43)c(=O)n2-c2ccccc2)c1 | -6% | ?
CN(C)S(=O)(=O)c1ccc2c(c1)nc1n2CCC1 | 6% | -11%
Cc1ccc(N/N=C/c2ccc3c(c2)OCCO3)cc1Cl | 3% | 20µM*
Cc1cc(C(=O)CSc2nc(N)cc(=O)[nH]2)c(C)n1CCc1ccc(F)cc1 | 1% | 25µM*
CCOC(=O)N1CCN(c2cc(=O)n(-c3ccccc3Cl)c(=O)[nH]2)CC1 | 4% | -3%
COc1ccc(-c2cc(C(=O)Nc3cccc(C(C)=O)c3)no2)cc1OC | -1% | -10%
O=C(CSc1ncnc2scc(-c3ccc(F)cc3)c12)c1ccc2c(c1)OCCO2 | -6% | ?
CC(=O)c1cccc(NC(=O)C(OC(=O)c2cccs2)c2ccccc2)c1 (configuration not stated) | -6% | 32µM*
O=C1CS(=O)(=O)C2(C(=O)N(Cc3ccccc3)c3ccccc32)N1c1ccc(F)c(Cl)c1 (configuration not stated) | -2% | 2µM*
O=C(Nc1ccc2c(c1)OCO2)Nc1ccc(Cl)cc1Cl | 6% | 25µM*
CCC(=O)Nc1nnc(CSCc2ccc(F)cc2)s1 | -1% | 0%
O=C1CC(N2CCCCCC2)C(=O)N1c1ccc2c(c1)OCO2 (configuration not stated) | -2% | 9%
CCOC(=O)c1cc(C(C)C)sc1NC(=O)COC(=O)CCS(=O)(=O)c1ccccc1 | -14% | ?
COc1cc(-c2ccc(N=C=O)c(OC)c2)ccc1N=C=O | -4% | 32µM*
COc1cc(C(=O)NC2=NCCS2)ccc1OCc1c(C)noc1C | -3% | -9%
CCN(CC)c1ccc(/C=C(\C#N)c2nc(-c3cccs3)c(NC(C)=O)s2)cc1 | -4% | 16µM*
CCN(CC)c1nc(SCCOC(=O)Nc2ccccc2)nc(N(CC)CC)n1 | -1% | -17%
NCCC[C@@H](CC(=O)N[C@@H]1CCCC[C@H]1C(=O)N[C@H](CC(=O)N[C@@H](CCC(=O)O)CC(=O)O)Cc1ccccc1)NC(=O)C[C@H](Cc1ccccc1)NC(=O)[C@@H]1CNCC[C@H]1N | 0% | 14%
Cc1ccc(C(=O)COC(=O)CNC(=O)c2ccc(N3C(=O)c4ccccc4C3=O)cc2)cc1C | -2% | -7%
SMILES | Cruzain Triton | Cruzain noTriton
O=C(Nc1ccc(N2CCOCC2)cc1)c1ccc2nc(-c3ccco3)c(-c3ccco3)nc2c1 | -6% | -4%
COc1ccc2nc(/C=N/NC(=O)[C@H](C)NC(=O)OC(C)(C)C)ccc2c1 | -24% | 32µM*
Cc1nn(-c2ccccc2)c(Cl)c1/C=C1\SC(=S)N(C)C1=O | -5% | -16%
CCNC(=S)NNC(=O)c1cc(Br)cs1 | -2% | -1%
COc1ccc(C(=O)Oc2cccc(/C=N/NC(N)=S)c2)cc1 | ? | 16µM*
COc1ccc(-n2c(C)cc(C(=O)COC(=O)Cc3n[nH]c(=O)c4ccccc34)c2C)cc1 | -6% | ?
CC(C)(C)Cc1nnc(NC(=O)c2ccc([N+](=O)[O-])cc2)s1 | -1% | -14%
O=C1OCCN1C(=O)[C@H]1[C@H](c2ccc([N+](=O)[O-])cc2)C(c2ccc(F)cc2)=NN1c1ccc(Br)cc1 | 2% | 8.9µM*
O=C(C1CCN(S(=O)(=O)c2cccc3nonc23)CC1)N1CCN(c2ccc(F)cc2)CC1 | -6% | ?
CCOC(=O)c1c(NC(=O)c2ccccc2Cl)sc2c1CCCC2 | -1% | -14%
CCc1ccc(NC(=O)C(CC)Sc2nc3cc4c(cc3c(=O)n2Cc2ccco2)OCO4)cc1 (configuration not stated) | 6% | 25µM*
CC1=C(C(=O)Nc2ccc(C)cc2C)C(c2cc(Br)ccc2F)n2ncc(C(=O)Nc3ccc(C)cc3)c2N1 (configuration not stated) | -1% | -29%
Cc1ccc2c(c1)C(CCN)C(=O)N2Cc1ccccc1 (configuration not stated) | 1% | 8%
CC(C)c1c(C#N)c(N)nc(SCC(=O)c2cc3ccccc3oc2=O)c1C#N | 1% | -37%
CN(C)c1ccc(C(=S)N2CCN(c3ccccc3)CC2)cc1 | -4% | -3%
COc1ccc(CNC(=O)c2ccc3c(c2)N(Cc2cccc(Cl)c2)C(=O)c2ccccc2S3)c(OC)c1 | 0% | 13µM*
C=CCn1c(C)cc(-c2csc(N)n2)c1C | -5% | ?
Cc1ccc2nc(NC(=O)c3cc(=O)c4cc(C)c(C)cc4o3)sc2c1 | 0% | -2%
CC(C)C(=O)C(C)(C)CCc1ccccn1 | 3% | 7%
CC(C)CCn1c(=O)c2sccc2n2c(CCCC(=O)NC3CCC(C)CC3)nnc12 (configuration not stated) | 1% | -3%
COc1ccc(/C=C\C(=O)Oc2cccc(/C=N/NC(=O)Cc3ccc(OC)c(OC)c3)c2)cc1 | -10% | 11%
Cc1ccsc1C(=O)OCC(=O)Nc1sccc1C(N)=O | -1% | -18%
CC(C)OC(=O)CC(=O)CSc1nc(-c2ccc(F)cc2)cc(-c2ccccc2)c1C#N | -5% | -6%
COc1ccc(NC(=O)c2ccc(CNc3c(NC4CCCCC4)c(=O)c3=O)cc2)c(OC)c1 | 0% | ?
Cc1cc(C)cc(NC(=O)c2c(C)oc3nc(C)nc(N4CCCC4)c23)c1 | -2% | -11%
SMILES | Cruzain Triton | Cruzain noTriton
CC(/C=C1\SC(=S)N(NC(=O)c2ccccc2C)C1=O)=C\c1ccccc1 | -6% | ?
CCCCNC(=S)N(C)/N=C/c1ccc(OCc2ccc(C(=O)OC)cc2)c(OC)c1 | -8% | -4%
Cc1ccc2nc(-c3ccc(SCC(=O)Nc4ccc5c(c4)OCCO5)nc3)[nH]c2c1 | -6% | -8%
N#C/C(=C\c1c(N2CCCCC2)nc2ccccn2c1=O)C(=O)NC1CCS(=O)(=O)C1 (configuration not stated) | -3% | -8%
COc1cc(OC)cc(C(=O)Nc2nc3ccccc3[nH]2)c1 | -8% | 5%
C[C@H]1CCCC2(CC[N+](C)(CCC[N+](C)(C)C)CC2)C1 (some centres not stated) | 6% | 2%
Cc1ccc2nc(-c3ccc(NC(=O)c4ccco4)cc3)[nH]c2c1 | 25µM* | -1%
COc1cccc(NC(=O)C2CCN(S(=O)(=O)c3ccc4[nH]c5c(c4c3)CCCCC5)CC2)c1 | -2% | 20µM*
Cc1ccc(C(=O)Cn2nnc3c(sc4nc5c(c(-c6ccccc6)c43)CCC5)c2=O)cc1 | -3% | 20µM*
Cc1ccc(NC(=O)C2CCCN(S(=O)(=O)c3cccs3)C2)c(C)c1 (configuration not stated) | 1% | -7%
Cc1cc2ncn(S(=O)(=O)c3ccc(S(=O)(=O)N4CCOCC4)cc3)c2cc1C | 0% | -17%
O=C(Nc1ccc(C(=O)N2CCN(c3cccc(Cl)c3)CC2)cc1)c1nsc2ccccc12 | -1% | 10µM*
COc1ccc(NC(=O)c2cc(Cl)ccc2Cl)c([N+](=O)[O-])c1 | -4% | -5%
COc1ccc(O)c(C(=O)c2cc(C#N)c(=O)n(CCN3CCOCC3)c2)c1 | 0% | -12%
Cc1nc2ccc(NC(=O)c3ccc([N+](=O)[O-])cc3)cc2s1 | -2% | 2%
Cc1cc(C(=O)CSc2nnnn2C)c(C)n1CCc1ccc(F)cc1 | 6% | 25µM*
Cc1ccc(-c2nnn3c2nc(NCC(C)c2ccccc2)c2ccccc23)cc1 (configuration not stated) | 0% | 5µM*

Screening data from PubChem.
